IkB sig inh – suppresses IkB signaling in ABC-DLBCL reporter cells | hit rate 0.04% among 110,000 | Potency, µM (titrated, usually from 57.1 µM), for the others: top-dose IkBa stabilization activation | ABC-DLBCL IkBa-CBG/CBR dual luciferase ratio, 4 h; response scale: scaled: untreated 0%, proteasome inhibitor 100%; active = well fitted curve in the direction sought with a large enough effect in the signal ratio, not every such curve was filed as active; inconclusive = small, poorly fitted or top-dose-only effect, or a change in a side signal; the % refers to the signal ratio;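 note: the direction sought is a rising ratio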
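In this assay, an IκBα–CBG68 fusion accumulates when IKK-driven degradation is blocked; native CBR normalizes for cell number. OCI-Ly3 cells were treated 4 h with compound and doxycycline, then green and red light read after Chroma-Glo addition.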
Hsp90 Hop PPI – changes Hsp90-Hop TPR2A binding signal, up or down. AlphaScreen TPR2A-His6 binding biotin-Hsp90 C-terminal peptide. Potency, µM (doses to about 57 µM), for the others: at the highest dose activity change, negative = inhibition. hit rate 0.44% among 71,000. AID 595; active = well fitted curve in either direction with a large enough effect; inconclusive = small, poorly fitted or top-dose-only effect, or another doubt; note: % is set by controls: 0 for no effect and ±100 for the full control effect
15-hLO inh – inhibitors of human 15-lipoxygenase (ALOX15) | Potency, µM (doses to about 57.1 µM), without a hit: at the top dose activity change, negative = inhibition, hits mostly inhibitors | AID 887 | purified 15hLO-1, xylenol orange hydroperoxide absorbance | hit rate 1.4% among 74,000; note: % is set by controls: 0 for no effect and ±100 for the full control effect; nearly all actives have a fitted effect of over 55% in size
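Purified human 15hLO-1 (40 nM final) in 25 mM Hepes pH 7.5, 0.01% Triton X-100 was preincubated with compound 15 min at room temperature, then reacted 6 min with 50 uM arachidonic acid; hydroperoxide detected by Fe-XO, 573/405 nm absorbance ratio.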
Tau fil binding – tau filament binding. recombinant tau filaments, thioflavin S fluorescence, 15 h; filaments grown with octadecylsulfate alongside compound. hit rate 2% among 71,000. Potency, µM (titrated, usually from 57.1 µM), for inactives: at the top dose activity change, negative = inhibition;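 note: % is set by controls: 0 for no effect and ±100 for the full control effect; actives lower thioflavin S fluorescence by blocking filaments or displacing dye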
Target sequence (P10636 whole entry, looked up): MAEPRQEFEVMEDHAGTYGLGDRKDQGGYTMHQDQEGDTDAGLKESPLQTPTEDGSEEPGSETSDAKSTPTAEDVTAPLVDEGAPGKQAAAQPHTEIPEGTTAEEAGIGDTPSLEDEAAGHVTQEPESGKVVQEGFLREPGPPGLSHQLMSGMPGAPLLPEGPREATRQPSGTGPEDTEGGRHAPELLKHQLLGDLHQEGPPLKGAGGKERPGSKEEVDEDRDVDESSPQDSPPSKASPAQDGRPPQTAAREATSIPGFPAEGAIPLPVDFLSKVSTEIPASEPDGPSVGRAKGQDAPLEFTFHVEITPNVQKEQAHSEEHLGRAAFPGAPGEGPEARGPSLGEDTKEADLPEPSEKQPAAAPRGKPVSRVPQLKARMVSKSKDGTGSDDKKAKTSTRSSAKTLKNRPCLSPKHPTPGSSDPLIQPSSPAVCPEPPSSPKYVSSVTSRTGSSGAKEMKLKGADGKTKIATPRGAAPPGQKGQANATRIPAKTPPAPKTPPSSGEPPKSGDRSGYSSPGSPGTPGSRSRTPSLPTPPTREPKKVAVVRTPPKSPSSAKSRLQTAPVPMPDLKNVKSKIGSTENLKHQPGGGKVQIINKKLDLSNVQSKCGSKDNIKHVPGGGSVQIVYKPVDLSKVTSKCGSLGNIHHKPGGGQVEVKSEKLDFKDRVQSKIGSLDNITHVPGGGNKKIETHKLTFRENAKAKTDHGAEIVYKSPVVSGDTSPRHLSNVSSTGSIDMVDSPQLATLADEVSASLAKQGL
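His-tagged recombinant human tau (exons 2, 3 and 10 included), 1 uM, was induced to fibrillize by 30 uM sodium octadecylsulfate with compound present. After 15 h at 37 C, thioflavine S fluorescence (ex 450, em 510 nm) was read.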
CRE-bla Fsk – modulators of forskolin-stimulated CRE signaling in CHO cells; CHO CRE-bla reporter (cAMP response element driving beta-lactamase), forskolin EC10, beta-lactamase ratio; hit rate 2.5% among 71,000; Potency, µM (titrated, usually from 38.2 µM), without a hit: top-dose activity change, negative = inhibition, hits mostly activators; active = well fitted activation curve with a large enough effect in the signal ratio, with a control signal flat, not every such curve was filed as active; inconclusive = small, poorly fitted or top-dose-only effect, or effect the other way, or a change in a side signal; the % refers to the signal ratio; note: % of control where 0% means no effect
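Modulation of forskolin-driven signalling is measured in CHO cells carrying a CRE-controlled beta-lactamase reporter. Cells are stimulated with EC10 NKH 477 in the presence of titrated compound for 3 h at 37 °C, then loaded with CCF4 for 2 h at room temperature.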
An asterisk follows results filed as active; [ ] = another dose, or the depositor's remark. In the library only some 3.6% were active in any assay of this set; here they are far more common. Unless noted, calls come from the whole dose curve; as a rule, active = well fitted curve in the direction sought with a large enough effect; inconclusive = small, poorly fitted or top-dose-only effect, or another doubt; inactive = no such curve, though single readings can be large; an effect the other way counts as inactive or inconclusive. Potency is the fitted concentration of half-maximal effect.

For COCC(=O)N1CCC2(CC1)CN(C(c1ccccc1)c1ccccc1)C2 the results were IkB sig inh 3%[11.4 µM], Hsp90 Hop PPI -3%, 15-hLO inh 2%, Tau fil binding 4% and CRE-bla Fsk -7%.
Screening CCn1c(SCC(N)=O)nc2c(c1=O)C1(CCCC1)Cc1ccccc1-2 returned IkB sig inh inconclusive, Hsp90 Hop PPI -9%[11 µM], 15-hLO inh -21%[11.4 µM], Tau fil binding 12%[11.4 µM] and CRE-bla Fsk 4µM*.
Cc1ccccc1Cn1ccc(NC(=O)c2cc3nc(-c4ccco4)cc(C(F)(F)F)n3n2)n1 was read as IkB sig inh 1%, Hsp90 Hop PPI -2%, 15-hLO inh -3%, Tau fil binding -26% and CRE-bla Fsk inconclusive.
Screening O=C(CSc1nnc(CNC(=O)c2cccs2)o1)c1ccc(Cl)cc1 returned IkB sig inh inconclusive, Hsp90 Hop PPI -1%, 15-hLO inh -8%, Tau fil binding 3% and CRE-bla Fsk -6%.
Screening CC(C)CO/N=C1/C[C@@H](O)[C@@H](O)[C@@H]2[C@@H]3C(=O)N([C@@H](C)c4ccccc4)C(=O)[C@H]3CC[C@@H]12 returned 15-hLO inh 4%[11.4 µM].
For Cc1ccc(C2NC(=O)NC3=C2CCc2ccccc23)cc1 (stereo unspecified) the results were IkB sig inh -1%, Hsp90 Hop PPI 0%, 15-hLO inh -25%, Tau fil binding 20µM* and CRE-bla Fsk -5%.
`CC(C)c1cc(C(=O)Nc2ccc3c(c2)OCO3)no1` gave IkB sig inh inconclusive, Hsp90 Hop PPI -6%, 15-hLO inh -11%, Tau fil binding 13µM* and CRE-bla Fsk -3%.
Screening CCn1c(CCNC(=O)c2ccc(OC)c(OC)c2)nc2ccccc21 returned IkB sig inh 1%, Hsp90 Hop PPI 1%, 15-hLO inh -2%, Tau fil binding -7% and CRE-bla Fsk 13µM*.
COc1ccc(OC)c(NC(=O)CCc2c(C)nn(-c3ccc(N4CCCC4)nn3)c2C)c1 was read as IkB sig inh 0%.
For O=CN[C@@H](Cc1cnc[nH]1)C(=O)O the results were IkB sig inh 0%[11.4 µM], Hsp90 Hop PPI 1%[11 µM], 15-hLO inh 9%[11.4 µM], Tau fil binding -11%[11.4 µM] and CRE-bla Fsk 11%[7.6 µM].
`CN1CCN(c2ccc(NC(=O)c3cccc(OCc4ccccc4)c3)cc2)CC1` gave IkB sig inh inconclusive, Hsp90 Hop PPI -22%, 15-hLO inh 5%, Tau fil binding 7.9µM* and CRE-bla Fsk -2%.
For CCn1c(=O)c2c(n3cnnc13)-c1ccccc1CC21CCCCC1 the results were IkB sig inh 0%, Hsp90 Hop PPI -2%, 15-hLO inh -7%, Tau fil binding 20% and CRE-bla Fsk 3.2µM*.
Screening Cc1ccc(-n2c(=O)c3ccc(C(=O)NCc4ccco4)cc3n(Cc3ccc(Cl)cc3)c2=O)cc1 returned IkB sig inh -1%.
`CCCCCC/C=C\CCCCCCCc1cccc(O)c1C(=O)O` gave 15-hLO inh 1.6µM*.
COc1ccc(OC)c(NC(=O)c2oc3c(c2C)-c2nn(Cc4ccc(Cl)cc4)cc2CC3)c1 was read as IkB sig inh -3%.
`CCC(CC)C(=O)Nc1cccc(-c2nc3cccnc3s2)c1` gave IkB sig inh -1%.
Screening O=c1ccc2c(o1)/C(=C/C=C(Cl)Cl)CCC2 returned IkB sig inh 4%, Hsp90 Hop PPI 5%[11 µM], 15-hLO inh inconclusive, Tau fil binding 2µM* and CRE-bla Fsk inconclusive.
COc1ccc(CNC(=O)c2ccc(Sc3ccc(Cl)cc3)c(NC(C)=O)c2)c(OC)c1 was read as IkB sig inh -2%.
Screening CC(=O)c1cc2c(cc1NC(=O)Nc1cccc(Cl)c1)OCCO2 returned IkB sig inh 2%, Hsp90 Hop PPI 1%, 15-hLO inh -30%, Tau fil binding 162% and CRE-bla Fsk 7%.
Screening Cn1c(=O)c(-c2ccc(F)cc2)nc2cnc(N3CCOCC3)nc21 returned IkB sig inh 1%[11.4 µM], Hsp90 Hop PPI -4%, 15-hLO inh 5%, Tau fil binding 7% and CRE-bla Fsk 2.5µM*.
For O=c1c(-c2ccc(F)c(F)c2)nc2cncnc2n1Cc1ccc(F)cc1 the results were IkB sig inh 2%[11.4 µM], Hsp90 Hop PPI -12%, 15-hLO inh -11%, Tau fil binding 16µM* and CRE-bla Fsk 18%.
For CC(C)n1c(SCCCc2ccccc2)nc2c1c(=O)[nH]c(=O)n2C the results were IkB sig inh 6%, Hsp90 Hop PPI -6%, 15-hLO inh -1%, Tau fil binding 32% and CRE-bla Fsk 6.3µM*.
Screening CS(=O)(=O)Nc1cccc(-c2nc(N3CCOCC3)c3ccccc3n2)c1 returned IkB sig inh -3%[11.4 µM], Hsp90 Hop PPI 2%, 15-hLO inh -3%, Tau fil binding 8% and CRE-bla Fsk 2.5µM*.
`COc1ccc(-c2nc3cnc(N(C)C)nc3n(C[C@H]3CCCO3)c2=O)cc1` gave IkB sig inh -1%[11.4 µM], Hsp90 Hop PPI 4%, 15-hLO inh -3%, Tau fil binding 424% and CRE-bla Fsk 2µM*.
CCCn1c(=O)c2c(ncn2C)n(CCC)c1=O was read as IkB sig inh -7%, Hsp90 Hop PPI -2%, 15-hLO inh -8%, Tau fil binding -9% and CRE-bla Fsk inconclusive.
`COCCN(CCOC)c1nc(C)nc2c1nc(-c1ccccc1)n2CCN(C)C` gave Hsp90 Hop PPI -5%, 15-hLO inh 25µM*, Tau fil binding 6% and CRE-bla Fsk inconclusive.
`CCn1c2ccccc2c2nnc(SCc3ccc(C(=O)OC)o3)nc21` gave IkB sig inh inconclusive, Hsp90 Hop PPI inconclusive, 15-hLO inh -18%, Tau fil binding 32µM* and CRE-bla Fsk 2µM*.
`COCCn1c(=O)c(-c2cc(F)cc(F)c2)nc2cnc(Oc3ccc(OC)cc3)nc21` gave IkB sig inh 8%[11.4 µM], Hsp90 Hop PPI -5%, 15-hLO inh -11%, Tau fil binding 16µM* and CRE-bla Fsk inconclusive.
For CCCOc1ccc(-c2nonc2NC(=O)c2oc3ccc(Cl)cc3c2C)cc1OCCC the results were IkB sig inh 0%.
`O=C1CSC(=S)N1/N=C\c1ccc(Cl)c([N+](=O)[O-])c1` gave IkB sig inh 6%[11.4 µM], Hsp90 Hop PPI -8%[11 µM], 15-hLO inh 2%[11.4 µM], Tau fil binding 4µM* and CRE-bla Fsk -21%[7.6 µM].
COc1ccc(NC(=O)Nc2cccs2)cc1OC was read as IkB sig inh 1%, Hsp90 Hop PPI -24%, 15-hLO inh 20µM*, Tau fil binding 136% and CRE-bla Fsk 8%.

Assay outcomes: PubChem, National Center for Advancing Translational Sciences (NCATS)
